This is part of a sample that, as a whole, favours compounds with a hit. Of some 79,000 tested, about 15% had one in any assay. Unmarked numbers belong to inactive results. Cut-off read from the data, not from the text of the source: active = growth inhibition above about 70%; inactive = the rest. Where a SMILES comes first, the peptide text is derived from it. The star is where a group is joined. Cbz = O=C(OCc1ccccc1)*
Experiment: NCI Yeast Anticancer Drug Screen. Data for the rad50 strain (AID 155);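 note: 0% = growth of vehicle-only cultures of the same strain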
Conditions: S. cerevisiae rad50 strain growth inhibition; at 50.0 µM; active compounds read high
Summary of the method: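 A DNA repair-deficient yeast mutant serves as the test organism; compound-induced growth inhibition is calculated against vehicle-treated cells.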

| SMILES | growth inhibition |
| --- | --- |
| O=C(O)C(CO)NC(=O)C1CCCN1C(=O)OCc1ccccc1 (stereo not drawn) (Cbz-Pro-Ser-OH; configuration not given here) | -1.95% |
| CCC(=O)N1NC(=O)C(CC)(CC)C1=O | -1.95% |
| O=C(Nc1ccccn1)c1ccc([N+](=O)[O-])cc1 | 33% |
| CC(CC(=O)O)C(C)C(=O)O (configuration not stated) | -7.9% |
| OCC1CCCCCCCCCC1 | 36.3% |
| O=[N+]([O-])c1ccc(/C(=N/Nc2ccccc2)c2ccc(Cl)cc2)cc1 | 13.2% |
| CCn1c(=O)c2[nH]c(Cl)nc2n(CC(C)Cl)c1=O (configuration not stated) | 19.1% |
| CCCCNc1c(C(=O)N2CCCCC2)cnc2c1cnn2CC | -3.15% |
| CCOC(=O)c1n[nH]c(C)c1C/C(=N/O)c1ccccc1 | -14.3% |
| C/C=C/C=C/c1nc(C#N)c(N)o1 | -7.6% |
| O=C(NCCCCCCNC(=O)Nc1cccc2ccccc12)Nc1cccc2ccccc12 | -13.9% |
| CC(C)(C)C1CCC2c3c([nH]c4ccccc34)C3C(=O)N(c4ccccc4[N+](=O)[O-])C(=O)C3C2C1 (configuration not stated) | -16.9% |
| Clc1ccccc1C(N1CCCCC1)N1CCCCC1 | 27.9% |
| CC(=O)Nc1ccc(S(=O)(=O)SC(F)(F)F)cc1 | 0.8% |
| CCCCCCCCCCCCCCCOc1cc(OC)ccc1-c1nnc(SC)s1 | -15.2% |
| CCOC(=O)Oc1ccc(C(=O)NCCC(C)C)cc1OCC | -11.8% |
| c1ccc(C(N2CCNCC2)N2CCNCC2)cc1 | -2.05% |
